Measured values reported in PubChem BioAssay (NCI).
Compounds without any hit were thinned out: in the full panel of roughly 79,000, 15% have a hit. Calls of active or inactive are those of the source. No stated cut-off is given here; in the data, active means growth inhibition above about 70%; inactive means the rest.

Tests used:
[1] = NCI Yeast Anticancer Drug Screen. Data for the rad52 strain (AID 147);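 further: 0% = growth of vehicle-treated control cultures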; details: S. cerevisiae rad52 mutant growth inhibition, active compounds read high
Outline: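 Inhibition of yeast growth, referenced to vehicle controls, was the measured output for a strain with defective DNA damage repair.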

[2] = NCI Yeast Anticancer Drug Screen. Data for the wt1 strain (AID 149);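 further: 0% = growth of vehicle-treated wt1 cultures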; details: S. cerevisiae wt1 strain (SPY 50644) growth inhibition, active compounds read high
Outline: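 wt1 yeast, compound-treated; % growth inhibition vs vehicle control.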

[3] = NCI Yeast Anticancer Drug Screen. Data for the rad50EPP+ strain (AID 151);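 further: 0% = growth of vehicle-treated control cultures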; details: S. cerevisiae rad50 mutant strain, active compounds read high
Outline: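 Genetically defined yeast (rad50EPP+, DNA damage repair alteration) is grown with compound, and inhibition of growth is expressed relative to vehicle-treated controls.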

[4] = NCI Yeast Anticancer Drug Screen. Data for the mgt1 strain (AID 153); details: S. cerevisiae mgt1 mutant growth inhibition, active compounds read high
Outline: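 In the mgt1 strain, test compounds were added and growth inhibition was determined relative to vehicle-treated controls.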

[5] = NCI Yeast Anticancer Drug Screen. Data for the rad50 strain (AID 155);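 further: 0% = growth of vehicle-only cultures of the same strain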; details: S. cerevisiae rad50 strain growth inhibition, active compounds read high
Outline: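 Genetically altered yeast (DNA repair pathway); compound treatment; growth inhibition vs vehicle ctrl.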

[6] = NCI Yeast Anticancer Drug Screen. Data for the mec2-1 strain (AID 157); details: S. cerevisiae mec2-1 strain, active compounds read high
Outline: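 Each compound was tested on mec2-1 yeast, a strain altered in DNA damage repair or cell cycle control. Growth inhibition is reported relative to vehicle.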

[7] = NCI Yeast Anticancer Drug Screen. Data for the rad14 strain (AID 159);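 further: 0% = growth of vehicle-treated control cultures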; details: S. cerevisiae rad14 strain growth inhibition, active compounds read high
Outline: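 Test compounds were applied to a repair-deficient yeast strain. Its growth was then compared with that of cultures given vehicle alone, and inhibition was expressed relative to those controls.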

[8] = NCI Yeast Anticancer Drug Screen. Data for the sgs1 mgt1 strain (AID 161);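 further: 0% = growth of cultures given vehicle only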; details: S. cerevisiae sgs1 mgt1 strain, active compounds read high
Outline: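 Mutant yeast exposed to compound; growth scored against vehicle-only wells.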

[9] = NCI Yeast Anticancer Drug Screen. Data for the CLN2oe strain (AID 163);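 further: 0% = growth of vehicle-only control cultures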; details: S. cerevisiae CLN2oe strain, active compounds read high
Outline: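 First, the altered yeast strain was treated with each compound; second, its growth was measured; finally, inhibition was derived by comparison with vehicle controls.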

[10] = NCI Yeast Anticancer Drug Screen. Data for the cln2 rad14 strain (AID 165);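 further: 0% = growth equal to vehicle treated cultures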; details: S. cerevisiae cln2 rad14 strain, active compounds read high
Outline: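 Test compounds were added to cln2 rad14 yeast cultures; inhibition of growth was then determined by comparison with vehicle treatment.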

[11] = NCI Yeast Anticancer Drug Screen. Data for the bub3 strain (AID 167); details: S. cerevisiae bub3 mutant strain, active compounds read high
Outline: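 Yeast carrying a defined mutation is treated with each compound, and growth is compared with that of vehicle-exposed cells to give inhibition.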

[12] = NCI Yeast Anticancer Drug Screen. Data for the wt2 strain (AID 169);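 further: 0% = growth of vehicle-treated yeast cultures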; details: S. cerevisiae wt2 strain growth inhibition, active compounds read high
Outline: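 The panel's yeast strains carry defined changes in DNA repair or cell cycle genes. Each strain is grown with compound, and growth loss is scored relative to vehicle.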

[13] = NCI Yeast Anticancer Drug Screen. Data for the mlh1 strain (AID 171);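 further: 0% = growth of vehicle-treated control cultures of the same strain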; details: S. cerevisiae mlh1 strain growth inhibition, active compounds read high
Outline: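 Inhibition values reflect reduced yeast growth in the presence of compound, referenced to vehicle controls, using a strain chosen for its alteration in DNA repair or cell cycle control.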

[14] = NCI Yeast Anticancer Drug Screen. Data for the sgs1 strain (AID 173);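 further: 0% = growth of vehicle-only control cultures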; details: S. cerevisiae sgs1 mutant, active compounds read high
Outline: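 Vehicle-treated cultures served as reference for growth inhibition of a yeast strain altered in DNA damage repair or cell cycle control after compound exposure.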

[15] = NCI Yeast Anticancer Drug Screen. Data for the mlh1 rad18 strain (AID 175); details: S. cerevisiae mlh1 rad18 strain growth inhibition, active compounds read high
Outline: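 Inhibition values reflect reduced growth of mutant yeast versus vehicle-treated controls following compound exposure; the mutations affect DNA damage repair.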

[16] = NCI Yeast Anticancer Drug Screen. Data for the rad18 strain (AID 177); details: S. cerevisiae rad18 mutant growth inhibition, active compounds read high
Outline: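 Steps: expose repair-mutant yeast to compound; measure growth; express as inhibition relative to vehicle control.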

[17] = at 5.0 µM (retest, dose inferred, filed as 0.5)
[18] = at 50.0 µM (retest, dose inferred, filed as 5.0)

Measured: growth inhibition

O=[N+]([O-])c1ccc(S(=O)(=O)Cc2ccccc2)c([N+](=O)[O-])c1
active: [1]; at 33.0 µM 89% | [1]; at 100.0 µM 99% | [2]; at 33.0 µM 88% | [2]; at 100.0 µM 99% | [3]; at 11.0 µM 87% | [3]; at 33.0 µM 97% | [3]; at 100.0 µM 97% | [4]; at 33.0 µM 98% | [4]; at 100.0 µM 99% | [5]; at 33.0 µM 87% | [5]; [18] 100% | [5]; at 50.0 µM 99.5% | [5]; at 100.0 µM 98% | [6]; at 33.0 µM 96% | [6]; [18] 100% | [6]; at 50.0 µM 99.8% | [6]; at 100.0 µM 99% | [7]; at 33.0 µM 74% | [7]; at 100.0 µM 99% | [8]; [18] 100% | [8]; at 50.0 µM 99.5% | [9]; at 100.0 µM 95% | [10]; [18] 99% | [10]; at 50.0 µM 98.6% | [11]; at 33.0 µM 85% | [11]; [18] 99% | [11]; at 50.0 µM 99.4% | [11]; at 100.0 µM 95% | [12]; at 33.0 µM 98% | [12]; at 100.0 µM 98% | [13]; at 33.0 µM 93% | [13]; at 100.0 µM 99% | [14]; at 33.0 µM 98% | [14]; at 100.0 µM 99% | [15]; [18] 100% | [15]; at 50.0 µM 99.4% | [16]; at 11.0 µM 87% | [16]; at 33.0 µM 96% | [16]; at 100.0 µM 99%
inactive: [1]; at 1.2 µM 6% | [1]; at 3.7 µM 17% | [1]; at 11.0 µM 47% | [2]; at 1.2 µM 6% | [2]; at 3.7 µM 9% | [2]; at 11.0 µM 24% | [3]; at 1.2 µM 36% | [3]; at 3.7 µM 67% | [4]; at 1.2 µM 10% | [4]; at 3.7 µM 14% | [4]; at 11.0 µM 35% | [5]; at 1.2 µM 9% | [5]; at 3.7 µM 14% | [5]; [17] 65% | [5]; at 11.0 µM 41% | [6]; at 1.2 µM 12% | [6]; at 3.7 µM 18% | [6]; [17] 31% | [6]; at 11.0 µM 39% | [7]; at 1.2 µM 7% | [7]; at 3.7 µM 10% | [7]; at 11.0 µM 22% | [8]; [17] 46% | [9]; at 1.2 µM -1% | [9]; at 3.7 µM 7% | [9]; at 11.0 µM 21% | [9]; at 33.0 µM 61% | [10]; [17] 7% | [11]; at 1.2 µM 1% | [11]; at 3.7 µM 6% | [11]; [17] 56% | [11]; at 11.0 µM 44% | [12]; at 1.2 µM 7% | [12]; at 3.7 µM 15% | [12]; at 11.0 µM 37% | [13]; at 1.2 µM 9% | [13]; at 3.7 µM 17% | [13]; at 11.0 µM 35% | [14]; at 1.2 µM 16% | [14]; at 3.7 µM 30% | [14]; at 11.0 µM 65% | [15]; [17] 65% | [16]; at 1.2 µM 27% | [16]; at 3.7 µM 57%

O=C1Nc2ccc(Br)cc2C1=Nc1ccc(Cl)cc1
active: [2]; at 100.0 µM 71% | [5]; [17] 70% | [5]; [18] 100%
inactive: [1]; at 1.2 µM -20% | [1]; at 3.7 µM -12% | [1]; at 11.0 µM 9% | [1]; at 33.0 µM 42% | [1]; at 100.0 µM 64% | [2]; at 1.2 µM -8% | [2]; at 3.7 µM -15% | [2]; at 11.0 µM 14% | [2]; at 33.0 µM 42% | [3]; at 1.2 µM -45% | [3]; at 3.7 µM -10% | [3]; at 11.0 µM -8% | [3]; at 33.0 µM 8% | [3]; at 100.0 µM 41% | [4]; at 1.2 µM -52% | [4]; at 3.7 µM -55% | [4]; at 11.0 µM -21% | [4]; at 33.0 µM 20% | [4]; at 100.0 µM 50% | [5]; at 1.2 µM -29% | [5]; at 3.7 µM -20% | [5]; at 11.0 µM 12% | [5]; at 33.0 µM 42% | [5]; at 50.0 µM 57.4% | [5]; at 100.0 µM 64% | [6]; at 1.2 µM -68% | [6]; at 3.7 µM -75%
